Data published in PubChem BioAssay (NCATS).
Inconclusive results are not listed. Active and inactive are the calls of the source. Calls follow the shape of the dose curve; as a rule, active = well fitted cell-killing curve with a large enough effect; inconclusive = small, poorly fitted or top-dose-only effect, or effect the other way; inactive = no such curve, though single readings can be large or run the other way.

Legend:
[1] = Quantitative High-Throughput drug screen in 47 multiple myeloma cell lines against the NCATS MIPE library collection: PE2_PLB cell viability assay (AID 1919869); also: nearly all actives have a fitted effect of over 35% in size
Summary of the method: (§1)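 ATP-based CellTiter-Glo luminescence after 48 h drug exposure (37 °C, 5% CO2) of 500 myeloma cells per well. DMSO-only wells set 100% viability, media-only wells 0%; MIPE 4.0 library added by pin tool.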

[2] = Quantitative High-Throughput drug screen in 47 multiple myeloma cell lines against the NCATS MIPE library collection: PCM6_Riken cell viability assay (AID 1919870); also: nearly all actives have a fitted effect of over 30% in size
Summary of the method: as §1

[3] = Quantitative High-Throughput drug screen in 47 multiple myeloma cell lines against the NCATS MIPE library collection: RPMI8226_ATCC cell viability assay (AID 1919871); also: nearly all actives have a fitted effect of over 30% in size
Summary of the method: as §1

[4] = Quantitative High-Throughput drug screen in 47 multiple myeloma cell lines against the NCATS MIPE library collection: OPM2_DSMZ cell viability assay (AID 1919872); also: nearly all actives have a fitted effect of over 30% in size
Summary of the method: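 qHTS of the MIPE 4.0 collection: 500 myeloma cells/well, 48 h drug exposure at 37C in 5% CO2, then CellTiter-Glo for 5 min at room temperature before luminescence reading.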

[5] = Quantitative High-Throughput drug screen in 47 multiple myeloma cell lines against the NCATS MIPE library collection: KMS11_JCRBsus cell viability assay (AID 1919873); also: nearly all actives have a fitted effect of over 50% in size
Summary of the method: as §1

[6] = Quantitative High-Throughput drug screen in 47 multiple myeloma cell lines against the NCATS MIPE library collection: KMS28BM_JCRB cell viability assay (AID 1919874); also: nearly all actives have a fitted effect of over 35% in size
Summary of the method: as §1
Potency is read from the fitted curve at half-maximal effect.

SMILES	Potency [1]	Potency [2]	Potency [3]	Potency [4]	Potency [5]	Potency [6]
Cn1c(=O)c2[nH]cnc2n(C)c1=O	inactive	inactive	inactive	inactive	inactive	inactive
CCc1cccc2c3c([nH]c12)C(CC)(CC(=O)O)OCC3 (stereo not drawn)	inactive	inactive	inactive		inactive	
CNCCCC12CCC(c3ccccc31)c1ccccc12	23.5 µM (active)	23.5 µM (active)	20.9 µM (active)	23.5 µM (active)	9.35 µM (active)	16.6 µM (active)
Cc1cn([C@H]2C[C@H](N=[N+]=[N-])[C@@H](CO)O2)c(=O)[nH]c1=O	20.9 µM (active)	14.8 µM (active)	inactive	inactive	inactive	inactive
O=c1[nH]cc(F)c(=O)[nH]1	inactive	10.5 µM (active)	0.235 µM (active)	inactive	13.2 µM (active)	inactive
CC(C)C(=O)Nc1ccc([N+](=O)[O-])c(C(F)(F)F)c1	3.32 µM (active)	3.32 µM (active)	inactive	inactive		
CN(C)C(=O)C(CCN1CCC(O)(c2ccc(Cl)cc2)CC1)(c1ccccc1)c1ccccc1	26.4 µM (active)	20.9 µM (active)	20.9 µM (active)	18.7 µM (active)	10.5 µM (active)	
Cn1cnc2c1c(=O)[nH]c(=O)n2C	9.35 µM (active)	16.6 µM (active)	20.9 µM (active)	20.9 µM (active)	9.35 µM (active)	
CC[N+](CC)(CC)CCOc1cccc(OCC[N+](CC)(CC)CC)c1OCC[N+](CC)(CC)CC	inactive	inactive	inactive	0.118 µM (active)		
CS(=O)(=O)CCNCc1ccc(-c2ccc3ncnc(Nc4ccc(OCc5cccc(F)c5)c(Cl)c4)c3c2)o1	1.66 µM (active)	1.18 µM (active)	26.4 µM (active)	16.6 µM (active)	20.9 µM (active)	
CN1C(C(=O)Nc2ccccn2)=C(O)c2ccccc2S1(=O)=O	inactive	inactive	inactive		inactive	
CC(C)NCC(O)COc1ccc(CCOCC2CC2)cc1 (stereo not drawn)	inactive	inactive	inactive	inactive		
O=C1Cc2cc(CCN3CCN(c4nsc5ccccc45)CC3)c(Cl)cc2N1	18.7 µM (active)	18.7 µM (active)	20.9 µM (active)			
Cc1cnc(C(=O)NCCc2ccc(S(=O)(=O)NC(=O)NC3CCCCC3)cc2)cn1	14.8 µM (active)	16.6 µM (active)	16.6 µM (active)	inactive		
Nc1nc2c(ncn2COC(CO)CO)c(=O)[nH]1	23.5 µM (active)	23.5 µM (active)	26.4 µM (active)	23.5 µM (active)	18.7 µM (active)	29.6 µM (active)
CN(CCOc1ccc(NS(C)(=O)=O)cc1)CCc1ccc(NS(C)(=O)=O)cc1	inactive	inactive	inactive	inactive	inactive	inactive
COc1cc2nc(N(C)CCCNC(=O)C3CCCO3)nc(N)c2cc1OC (stereo not drawn)	inactive	inactive				
Clc1ccc(C(c2ccccc2Cl)C(Cl)Cl)cc1 (stereo not drawn)	inactive	18.7 µM (active)	23.5 µM (active)		18.7 µM (active)	
CC(CCc1ccc(O)cc1)NCCc1ccc(O)c(O)c1 (stereo not drawn)	20.9 µM (active)	20.9 µM (active)	18.7 µM (active)	18.7 µM (active)	26.4 µM (active)	26.4 µM (active)
OCCN1CCN(CCCN2c3ccccc3Sc3ccc(C(F)(F)F)cc32)CC1	20.9 µM (active)	23.5 µM (active)	16.6 µM (active)	inactive	13.2 µM (active)	
CC(C(=O)O)c1cccc(C(=O)c2ccccc2)c1 (stereo not drawn)	23.5 µM (active)	16.6 µM (active)	inactive		inactive	
CN1CCC(=C2c3ccccc3C=Cc3ccccc32)CC1	23.5 µM (active)	18.7 µM (active)				
O=c1c(-c2ccc(O)cc2)coc2cc(O)cc(O)c12	inactive	7.43 µM (active)	20.9 µM (active)	inactive		inactive
NC(=O)NO	3.32 µM (active)	2.35 µM (active)	3.72 µM (active)	6.62 µM (active)	0.526 µM (active)	
NCCCCCC(=O)O	inactive	inactive	inactive	inactive	inactive	
CCOC(=O)C(C)(C)Oc1ccc(Cl)cc1	inactive	inactive	inactive	inactive	inactive	inactive
O=C1c2c(O)ccc(O)c2C(=O)c2c(NCCNCCO)ccc(NCCNCCO)c21	0.166 µM (active)	0.935 µM (active)	4.69 µM (active)	3.32 µM (active)	1.48 µM (active)	0.662 µM (active)
